Screening results as filed in PubChem BioAssay.
SW480 rerep – induces DNA re-replication in SW480 colon adenocarcinoma cells. SW480 DNA re-replication, Hoechst DNA content imaging, 48 h. AID 624297. 340,000 compounds, 1.8% hits. Potency, µM (doses to about 46.1 µM), without a hit: at the highest dose re-replication activation, actives largely listed as activators; further: potency means the concentration at half of the fitted maximal effect; % of control where 0% means no effect; nearly all actives have a fitted effect of over 55% in size
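Readout is total intensity of Hoechst-stained nuclei, excited at 405 nm and collected at 500-530 nm. Compound treatment lasted 48 hr at 37 C in 5% CO2 before staining.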
MCF10A rereplic – induces DNA re-replication in MCF 10a normal breast cells | MCF 10A DNA re-replication, Hoechst nuclear intensity, 48 h | Potency, µM (top dose mostly 46.1 µM), for the others: at the highest dose activity, positive = re-replication, actives largely listed as activators | 350,000 compounds, 2.9% hits | AID 624296; further: potency means the concentration at half of the fitted maximal effect; % of control where 0% means no effect; nearly all actives have a fitted effect of over 50% in size
TDP1 cell CPT – DT40-hTDP1 cell growth loss with CPT | 420,000 compounds, 12% hits | AID 686979 | Potency, µM (top dose mostly 46.2 µM), inactives show at the top dose activity change, negative = growth inhibition, actives largely listed as inhibitors | chicken DT40 Tdp1-/-;hTDP1 cells + 20 nM CPT, ATP luminescence, 48 h; further: potency means the concentration at half of the fitted maximal effect; on the % scale 0 is the no-effect control and ±100 the full control effect; nearly all actives have a fitted effect of over 55% in size
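Chicken DT40 Tdp1-/- cells complemented with human TDP1, 400 cells/well, exposed to compounds plus 20 nM camptothecin for at least 48 h at 37 C; viability read as ATP content by CellTiter-Glo luminescence.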
Chronic BCR inh – blocks chronic active B-cell receptor signaling; ABC-DLBCL IkBa-CBG/CBR reporter, luminescence ratio, 4 h; Potency, µM (doses to about 46.1 µM), for the others: top-dose activity change, negative = inhibition, usual class: inhibitors; 340,000 compounds, 0.05% hits; active means well fitted inhibition curve with a large enough effect in the signal ratio, with a control signal flat, not every such curve was filed as active; inconclusive means small, poorly fitted or top-dose-only effect, or effect the other way, or a change in a side signal; the % refers to the signal ratio;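 further: potency means the concentration at half of the fitted maximal effect; plate controls were basal doxycycline-induced cells for no effect and cells given 10 µM MG132 for full effect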
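TMD8 human ABC-DLBCL cells with doxycycline-inducible IκBα–green luciferase fusion and unfused red luciferase, in 0.5% FBS medium; compounds up to 46 uM, 4 h at 37C. Green/red luminescence ratio, filter-overlap corrected, fitted to concentration-response curves.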
IL1B secr inh – inhibitors of inflammasome signaling (IL-1 beta secretion); 360,000 compounds, 4.7% hits; activity change, % at 57.5 µM; THP-1 LPS/ATP IL-1B secretion, AlphaLISA, 16 h; hits give low values; AID 743279; in the data active means activity change below about -50%; inconclusive means mostly about -30% to -49%; further: on the % scale 0 is the no-effect control and ±100 the full control effect
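THP-1 cells pretreated 1 hr with compounds (up to 57.5 uM final), then stimulated with LPS (250 ng/mL final) plus ATP (1.25 mM final); secreted IL-1B measured by AlphaLISA after 16 hr, decreased signal indicating inhibition.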
DT40 TDP1 no CPT – qHTS for Inhibitors of human tyrosyl-DNA phosphodiesterase 1 (TDP1): qHTS in cells in absence of CPT. DT40 Tdp1-/- hTDP1 cells, no CPT, ATP luminescence, 48 h. Potency, µM (top dose mostly 46.2 µM), for inactives: at the highest dose activity change, negative = growth inhibition, usual class: inhibitors. 420,000 compounds, 15% hits; further: potency means the concentration at half of the fitted maximal effect; on the % scale 0 is the no-effect control and ±100 the full control effect; nearly all actives have a fitted effect of over 55% in size
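Stably hTDP1-transfected Tdp1-null chicken DT40 cells were treated with library compounds minus camptothecin and grown for at least 48 hr at 37 °C, after which cellular ATP was quantified by luminescence.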
* hit, by the source's call; i = inactive; ? = inconclusive; nt = not tested or not shown; [ ] = another dose, or the depositor's remark. Shown are actives, neighbours in structure and some others; about 19% of the full set was active somewhere. Unless noted, the call rests on the fitted dose curve; in most records, active means well fitted curve in the direction sought with a large enough effect; inconclusive means small, poorly fitted or top-dose-only effect, or another doubt; inactive means no such curve, though single readings can be large; an effect the other way counts as inactive or inconclusive.

SMILES | SW480 rerep | MCF10A rereplic | TDP1 cell CPT | Chronic BCR inh | IL1B secr inh | DT40 TDP1 no CPT
Cc1cccc(NC(=S)NC2CCCC2)c1 | -5% | 1% | ? | ? | 29 | 15µM*
C=CCNC(=S)NNC(=O)CCC(O)CCCCC (configuration not stated) | 1% | -2% | 15µM* | -5% | 14 | 18µM*
N#Cc1nc(-c2ccco2)oc1N1CCN(c2cccc(Cl)c2)CC1 | -4% | 24% | ? | ? | -62* | -28%
CCc1sc(C(=O)Nc2cccc(-n3cnnn3)c2)cc1C | -29% | 7% | ? | -5% | ? | ?
Cc1ccc(SCC(=O)Nc2ccc3oc(-c4cccc(Cl)c4)nc3c2)cc1 | nt | nt | ? | nt | nt | 21µM*
COc1ccc(OC)c(NC2=C(c3ccccc3)C(=O)c3ccccc32)c1 | nt | nt | 1.5µM* | nt | nt | 1µM*
CCOC(=O)N1CCN(C(=O)CSc2nc3c(cnn3-c3ccccc3)c(=O)[nH]2)CC1 | -6% | 0% | ? | -10% | 53 | 23µM*
O=C(CN(Cc1ccco1)C(=O)Cn1nnc(-c2ccc(F)cc2)n1)NC1CCCC1 | -3% | -1% | ? | -5% | -14 | ?
COc1ccc(C2(C(=O)NCC3Cc4cccc(-c5cccnc5)c4O3)CCCC2)cc1 (configuration not stated) | nt | nt | -7%[9.04 µM] | nt | nt | ?
COCC(=O)N1CCC[C@@]2(CCN(C(=O)Nc3ccc(OC)cc3)C2)C1 | nt | nt | -11% | nt | nt | 1%
COc1ccc(C)cc1-n1c(SCC(=O)NC2CC2)nc2ccccc2c1=O | -8% | 8% | 18µM* | ? | ? | ?
CCc1ccc2nc(NC(=O)c3ccc(N4C(=O)CCC4=O)cc3)sc2c1 | 1% | -8% | -27% | ? | -1 | -11%
NC(Cc1ccc(F)cc1)c1csc(Nc2nccc(C(F)(F)F)n2)n1 (configuration not stated) | nt | nt | ? | nt | -59* | 15µM*
COc1cc2nc(Cl)nc(NC3CCN(Cc4ccccc4)CC3)c2cc1OC | nt | nt | 7.1µM* | nt | nt | 10µM*
COc1ccc(-c2csc(N(CCc3ccccc3)C(=O)COc3ccccc3)n2)cc1 | 0% | 7% | ? | ? | 0 | ?
CNC(=O)C1CCN(S(=O)(=O)c2c(C)noc2/C=C/c2ccccc2F)CC1 | -2% | 0% | -20% | 2% | -17 | -14%
CC(=O)c1cccc(NC(=O)COc2ccc3oc(=O)cc(C)c3c2)c1 | -8% | -6% | 18µM* | -23% | -3 | ?
CCCN(CC(=O)Nc1ccccc1C)C(=O)/C=C/c1ccc(S(=O)(=O)N2CCCCCC2)cc1 | -1% | 3% | ? | -3% | -16 | 21µM*
CSc1ncccc1C(=O)Nc1cc(Cl)ccc1N1CCOCC1 | 5% | 13% | ? | -5% | -21 | ?
CCO[C@H]1OC(C(=O)N2CCN(Cc3ccc4c(c3)OCO4)CC2)=C[C@@H](c2csc3ccccc23)[C@@H]1CCCO | 2% | 165% | ? | -23% | -61* | ?
COc1ccccc1CC(=O)N1CCN(c2cccc(Cl)c2)CC1 | 1%[9.22 µM] | -11% | -13% | 3% | -7 | -28%
COc1ccccc1C(=O)COC(=O)c1cc([N+](=O)[O-])ccc1N1CCOCC1 | 11% | 2% | ? | ? | ? | ?
